Source: PubChem BioAssay (Tox21)
Inconclusive results are not listed. The source made the active and inactive calls. Unless noted, the call rests on the fitted dose curve; in most records, active means well fitted curve in the direction sought with a large enough effect in the repeat runs; inconclusive means weak or mixed curves; inactive means no such curve, though single readings can be large; an effect the other way counts as inactive or inconclusive.

Tests used:
[1] = qHTS assay to identify small molecule antagonists of the glucocorticoid receptor (GR) signaling pathway - cell viability counter screen (AID 720693); further: nearly all actives have a fitted effect of over 55% in size
[2] = qHTS assay for identifying genotoxic compounds that show differential cytotoxicity against isogenic chicken DT40 cell lines with known DNA damage response pathways - wild type cell line (AID 743012); further: nearly all actives have a fitted effect of over 60% in size
How it was run: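 First, wild type DT40 cells were plated at 300 per well and equilibrated about 0.5 h at 37 C/5% CO2. Next, compounds in DMSO were added and exposure lasted 40 h. Finally, CellTiter-Glo was added for 30 min at room temperature and luminescence recorded.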

[3] = qHTS assay for identifying genotoxic compounds that show differential cytotoxicity against isogenic chicken DT40 cell lines with known DNA damage response pathways - Rev3 mutant cell line (AID 743014); further: nearly all actives have a fitted effect of over 55% in size
[4] = qHTS assay for identifying genotoxic compounds that show differential cytotoxicity against isogenic chicken DT40 cell lines with known DNA damage response pathways - Rad54/Ku70 mutant cell line (AID 743015); further: nearly all actives have a fitted effect of over 60% in size
[5] = qHTS assay to identify small molecule antagonists of the androgen receptor (AR) signaling pathway - cell viability counter screen (AID 743033; further: nearly all actives have a fitted effect of over 45% in size)
[6] = qHTS assay to identify small molecule antagonists of the androgen receptor (AR) signaling pathway using the MDA cell line - cell viability counter screen (AID 743041; further: nearly all actives have a fitted effect of over 45% in size)
How it was run: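 Cells were plated at 3,000 per well and left 5 h. Compounds in DMSO were then pinned in, followed by R1881. After 16 h at 37C, CellTiter-Fluor fluorescence gave viability.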

[7] = qHTS assay to identify small molecule antagonists of the thyroid receptor (TR) signaling pathway (AID 743065); further: series mostly up to about 70 µM; nearly all actives have a fitted effect of over 55% in size
How it was run: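 Antagonism measured as loss of luciferase signal in GH3 cells stably carrying a TRE-luciferase reporter, co-treated with compound and T3 (1 nM final) for 23.5 h at 37 C. Viability was read in the same well by CellTiter-Fluor.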

[8] = tested on: thyroid hormone receptor (rat, GH3 cells); assay: qHTS assay to identify small molecule agonists of the thyroid receptor (TR) signaling pathway (AID 743066; calls by dose curve)
[9] = target: Estrogen receptor (Homo sapiens) (UniProt P03372); assay: qHTS assay to identify small molecule antagonists of the estrogen receptor alpha (ER-alpha) signaling pathway (AID 743069; active means well fitted curve in the direction sought with a large enough effect in the signal ratio in the repeat runs, not every such curve was filed as active; the % refers to the signal ratio)
How it was run: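 ER-alpha-UAS-bla GripTite HEK293 line; 2% charcoal-stripped FBS overnight; plated, 4 hr 37C/5% CO2; cpd in DMSO + 17beta-estradiol, 18 hr 37C; LiveBLAzer B/G FRET substrate 2 hr RT; fluorescence intensity.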

[10] = qHTS assay to identify small molecule antagonists of the estrogen receptor alpha (ER-alpha) signaling pathway - cell viability counter screen (AID 743074; calls by dose curve;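 further: HEK293 cells carrying ER-alpha-UAS-bla reporter stimulated with 17beta-estradiol; nearly all actives have a fitted effect of over 45% in size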)
[11] = target: Estrogen receptor (Homo sapiens) (UniProt P03372); assay: qHTS assay to identify small molecule agonists of the estrogen receptor alpha (ER-alpha) signaling pathway (AID 743075; calls by dose curve;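 further: HEK293 GripTite cells with ER-alpha and UAS-driven beta-lactamase reporter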)
[12] = target: Estrogen receptor (Homo sapiens) (UniProt P03372); assay: qHTS assay to identify small molecule agonists of the estrogen receptor alpha (ER-alpha) signaling pathway using the BG1 cell line (AID 743079); further: nearly all actives have a fitted effect of over 20% in size
[13] = qHTS assay to identify small molecule antagonists of the estrogen receptor alpha (ER-alpha) signaling pathway using the BG1 cell line - cell viability counter screen (AID 743081);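 further: compound given together with 17beta-estradiol as the ER stimulus; series mostly up to about 70 µM; nearly all actives have a fitted effect of over 45% in size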
[14] = target: Aromatase (Homo sapiens) (UniProt P11511); assay: qHTS assay to identify aromatase inhibitors (AID 743083); further: series mostly up to about 70 µM; nearly all actives have a fitted effect of over 55% in size
[15] = qHTS assay to identify small molecule antagonists of the thyroid receptor (TR) signaling pathway - cell viability counter screen (AID 743064); further: nearly all actives have a fitted effect of over 50% in size
How it was run: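 Compounds were tested on GH3.TRE-Luc cells in the presence of T3 at 1 nM final. Following 23.5 h at 37 °C, cell viability was quantified by CellTiter-Fluor.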

[16] = qHTS assay to identify small molecule antagonists of the estrogen receptor alpha (ER-alpha) signaling pathway using the BG1 cell line (AID 743080; calls by dose curve;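 further: BG1 cells stimulated with 17beta-estradiol alongside compound; series mostly up to about 70 µM; nearly all actives have a fitted effect of over 25% in size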)
How it was run: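 Luminescence from a 4×ERE-luciferase reporter in BG1-Luc-4E2 cells served as read-out. Cells, pre-cultured 5 days in stripped-serum phenol-red-free medium, were exposed to compound with 17beta-estradiol co-stimulation for 21.5 h at 37 C.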

Measured: Potency

Sequence of Estrogen receptor (Homo sapiens) (P03372 whole entry, looked up): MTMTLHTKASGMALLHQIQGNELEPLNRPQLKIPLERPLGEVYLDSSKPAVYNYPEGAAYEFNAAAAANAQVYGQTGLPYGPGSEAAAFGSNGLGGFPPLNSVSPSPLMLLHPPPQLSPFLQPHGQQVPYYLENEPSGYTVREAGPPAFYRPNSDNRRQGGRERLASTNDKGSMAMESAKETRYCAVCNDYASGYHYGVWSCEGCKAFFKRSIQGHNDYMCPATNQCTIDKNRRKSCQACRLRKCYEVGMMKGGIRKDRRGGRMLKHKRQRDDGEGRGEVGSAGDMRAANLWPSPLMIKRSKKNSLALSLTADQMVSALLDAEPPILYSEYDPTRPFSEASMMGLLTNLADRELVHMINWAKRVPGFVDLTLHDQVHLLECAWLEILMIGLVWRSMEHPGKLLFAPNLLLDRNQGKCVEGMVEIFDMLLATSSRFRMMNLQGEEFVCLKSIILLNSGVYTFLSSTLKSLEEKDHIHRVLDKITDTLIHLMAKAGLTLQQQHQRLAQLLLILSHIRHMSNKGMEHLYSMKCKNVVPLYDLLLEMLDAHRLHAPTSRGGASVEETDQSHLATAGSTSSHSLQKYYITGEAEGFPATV
Sequence of Aromatase (Homo sapiens) (P11511 whole entry, looked up): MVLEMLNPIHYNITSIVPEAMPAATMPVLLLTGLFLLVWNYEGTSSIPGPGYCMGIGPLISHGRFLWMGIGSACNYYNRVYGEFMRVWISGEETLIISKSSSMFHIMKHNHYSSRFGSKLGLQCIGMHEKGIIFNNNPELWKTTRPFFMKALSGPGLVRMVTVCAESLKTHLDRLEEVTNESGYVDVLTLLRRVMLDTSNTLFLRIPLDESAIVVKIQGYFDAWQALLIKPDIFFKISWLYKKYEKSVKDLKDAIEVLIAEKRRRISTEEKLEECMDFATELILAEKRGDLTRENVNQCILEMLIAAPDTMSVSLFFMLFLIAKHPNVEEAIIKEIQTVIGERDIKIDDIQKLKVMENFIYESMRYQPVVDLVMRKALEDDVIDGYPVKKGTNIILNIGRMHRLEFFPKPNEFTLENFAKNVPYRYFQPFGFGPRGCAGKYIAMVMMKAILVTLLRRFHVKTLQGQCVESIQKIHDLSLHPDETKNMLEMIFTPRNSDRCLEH

CC(=O)Nc1ncc([N+](=O)[O-])s1
inactive: [1] | [2] | [3] | [4] | [5] | [6] | [7] | [8] | [9] | [10] | [11] | [12] | [13] | [14]

CCCC(C)CC (centres undefined)
inactive: [1] | [2] | [3] | [4] | [5] | [6] | [15] | [7] | [8] | [10] | [13] | [14]

O=C(c1ccc2c(c1)C(=O)OC2=O)c1ccc2c(c1)C(=O)OC2=O
inactive: [1] | [2] | [3] | [4] | [5] | [6] | [15] | [7] | [8] | [10] | [13] | [14]

C=C(C)C(=O)OC
inactive: [1] | [2] | [3] | [4] | [5] | [6] | [15] | [7] | [8] | [13] | [14]

OCCCCCCCl
inactive: [1] | [2] | [3] | [4] | [5] | [6] | [15] | [7] | [8] | [10] | [11] | [16] | [13] | [14]

COCCOCCOCCOC
inactive: [1] | [2] | [3] | [4] | [5] | [6] | [15] | [7] | [8] | [10] | [13] | [14]

CCCCC(=O)N(C)C
inactive: [1] | [2] | [3] | [4] | [5] | [6] | [7] | [8] | [9] | [10] | [11] | [12] | [16] | [13] | [14]

C=CCOc1c(Br)cc(C(C)(C)c2cc(Br)c(OCC=C)c(Br)c2)cc1Br
inactive: [1] | [2] | [3] | [4] | [5] | [6] | [15] | [9] | [10] | [11] | [12] | [16] | [13] | [14]

C=C(C)[C@@H]1CC[C@@H](C)C[C@@H]1O
inactive: [1] | [2] | [3] | [4] | [5] | [6] | [15] | [10] | [13] | [14]
